# Data taken from PMC5540273 (PLoS ONE, 2017).
# Test system: T1, ARK5
# T1 construct: gene NUAK1
# Conditions: concentration: 1 μM, replicates: in singlicate; n = 1
# 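Further: KINOMEscan kinase panel screen.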
row,Compound,%Inh [%]
1,Fc1cccc(COc2ccc(Nc3ncnc4cc[nH]c34)cc2Cl)c1,11
2,COc1cc2ncnc(Nc3ccc(OCc4ccccc4Br)c(Cl)c3)c2cc1OC.Cl [GI261590],3
3,CCn1c(-c2ccncc2)nc2cnccc21 [SB-735216],8
4,FC(F)(F)c1ccc(-c2nn3ncccc3c2-c2ccnc(Nc3cccc(C(F)(F)F)c3)n2)cc1 [GW828205],6
5,CNc1nccc(-c2c(-c3ccc(F)cc3)ncn2C2CCN(C)CC2)n1 [SB-222903],4
6,Cl.c1ccc(Cn2ncc3cc(Nc4ncnc5ccccc45)ccc32)cc1 [GW273749],0
7,Cc1ccc(NC(=O)c2cccc(C#N)c2)cc1-c1ccc(C(=O)Nc2ccncc2)cc1 [GSK1398463],33
8,COC(=O)c1c(-c2ccccc2)c2cc(Cl)ccc2c(=O)n1Cc1ccc(S(C)(=O)=O)cc1,19
9,COc1ccc(Nc2nccc(N3CCC(NC(=O)Nc4ccc5c(c4)OCO5)C3)n2)cc1 (stereo not shown) [GSK1379745],9
10,COc1ccc(Nc2nccc(N3CCC(NC(=O)c4cccc(NC(C)=O)c4)C3)n2)cc1 (stereo not shown) [GSK1379732],9
11,Cl.Cn1ccc(-c2cccc(Nc3ccnc4cc(-c5nccs5)ccc34)c2)n1 [GW525701],0
12,c1ccc(-c2ccc3c(-c4ccnc(Nc5ccc6c(c5)OCCO6)n4)cnn3n2)cc1 [GW818941],15
13,O=C(c1ccc(-c2cc(-c3c[nH]nc3-c3ccccn3)ccn2)cc1)N1CCCC1 [GW792479],0
